# An excerpt weighted towards active compounds, which were near 18% of everything screened.
# TDP1 cell noCPT – qHTS for Inhibitors of human tyrosyl-DNA phosphodiesterase 1 (TDP1): qHTS in cells in absence of CPT | DT40 Tdp1-/- hTDP1 cells, no CPT, ATP luminescence, 48 h | Potency, µM (top dose mostly 46.2 µM), hits mostly inhibitors | actives 15% (n = 420,000) | AID 686978, 2013; note: nearly all actives have a fitted effect of over 55% in size
#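 Growth of hTDP1-complemented DT40 Tdp1-knockout cells is measured by ATP luminescence after at least 48 hr compound exposure at 37 °C, with DMSO substituting for the 20 nM CPT used in the parallel screen.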
# HepG2 tox-1 – qHTS for Inhibitors of TGF-b: Cytotox Counterscreen; HepG2 CAGA-GFP viability, ATP luminescence, 18 h; Potency, µM (doses to about 46.1 µM), actives largely listed as cytotoxic; actives 0.76% (n = 410,000)
#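 CellTiter-Glo luminescence gave cytotoxicity after 18 hours at 37 degrees C. The cells were HepG2 CAGA-GFP in 1% FBS DMEM, stimulated with 500 pg/mL TGF-beta after compound addition. %Activity was normalised to no-cell wells (complete cell-killing) and DMSO (no toxicity), and curves were fitted and classified.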
# TDP1 inh – qHTS Assay for Inhibitors of Tyrosyl-DNA Phosphodiesterase (TDP1) | Tyrosyl-DNA phosphodiesterase 1 (Homo sapiens), Q9NUW8 | recombinant TDP1, AlphaScreen DNA substrate cleavage | Potency, µM (top dose mostly 130 µM), most hits filed as inhibitors | actives 0.28% (n = 350,000) | AID 485290, 2010; note: nearly all actives have a fitted effect of over 40% in size
# Target sequence (Q9NUW8 whole entry, looked up): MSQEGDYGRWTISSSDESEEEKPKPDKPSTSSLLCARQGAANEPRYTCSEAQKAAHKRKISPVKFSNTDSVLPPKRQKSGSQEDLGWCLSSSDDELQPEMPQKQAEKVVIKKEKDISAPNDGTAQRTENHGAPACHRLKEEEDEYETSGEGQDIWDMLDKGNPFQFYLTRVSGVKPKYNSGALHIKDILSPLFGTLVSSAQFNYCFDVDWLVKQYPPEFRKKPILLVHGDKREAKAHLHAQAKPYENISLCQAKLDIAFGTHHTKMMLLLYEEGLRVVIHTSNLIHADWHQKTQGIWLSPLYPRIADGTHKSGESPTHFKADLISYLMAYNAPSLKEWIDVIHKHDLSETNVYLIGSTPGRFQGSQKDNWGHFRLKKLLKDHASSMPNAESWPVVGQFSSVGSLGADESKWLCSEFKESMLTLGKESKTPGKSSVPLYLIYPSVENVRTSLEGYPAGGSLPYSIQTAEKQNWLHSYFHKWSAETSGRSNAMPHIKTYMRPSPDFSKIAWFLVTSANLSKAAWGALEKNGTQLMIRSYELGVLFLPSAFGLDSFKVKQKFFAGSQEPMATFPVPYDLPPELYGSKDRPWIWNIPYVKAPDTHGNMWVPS
#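 Signal: AlphaScreen proximity between streptavidin donor and anti-FITC acceptor beads on intact substrate. Reaction: Tdp1 1 nM, substrate 15 nM final, 5 min RT after 15 min compound preincubation.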
# IL-1B inflam inh – qHTS for Inhibitors of Inflammasome Signaling: IL-1-beta AlphaLISA Primary Screen. THP-1 LPS/ATP IL-1B secretion, AlphaLISA, 16 h; hits give low values. activity change, % at 57.5 µM. actives 4.7% (n = 360,000). AID 743279, 2014; in the data active = activity change below about -50%; inconclusive = mostly about -30% to -49%
#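 THP-1 cells pretreated 1 hr with compounds (up to 57.5 uM final), then stimulated with LPS (250 ng/mL final) plus ATP (1.25 mM final); secreted IL-1B measured by AlphaLISA after 16 hr, decreased signal indicating inhibition.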
# TGFb SMAD3 inh – qHTS for Inhibitors of TGF-b. Potency, µM (top dose mostly 46.1 µM), usual class: inhibitors. actives 1.2% (n = 410,000). HepG2 CAGA-GFP TGF-b/SMAD3 reporter, GFP fluorescence, 18 h; TGF-beta stimulated, 500 pg/mL final; note: nearly all actives have a fitted effect of over 65% in size
#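 Read-out: total well GFP (ex488/em500-530) summed from mean per-cell fluorescence. Cells: HEPG2 CAGA-GFP, 1% FBS DMEM, 18 h at 37 degrees C with 500 pg/mL final TGF-beta. Unstimulated wells served as the full-inhibition control; stimulated DMSO wells = 0%.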
# DT40 TDP1 CPT – qHTS for Inhibitors of human tyrosyl-DNA phosphodiesterase 1 (TDP1): qHTS in cells in presence of CPT. actives 12% (n = 420,000). Potency, µM (highest dose often 46.2 µM), most hits filed as inhibitors. chicken DT40 Tdp1-/-;hTDP1 cells + 20 nM CPT, ATP luminescence, 48 h; note: nearly all actives have a fitted effect of over 55% in size
#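 Chicken DT40 Tdp1-/- cells stably complemented with human TDP1 were seeded at 400 cells/well in medium containing 20 nM camptothecin, exposed to pin-transferred compounds, and grown at 37 °C for at least 48 hr. Viability was read as ATP luminescence.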
# TGFb CAGA inh – qHTS for Inhibitors of TGF-b: Confirmation of Cherry Picks; HepG2 CAGA-GFP TGF-b reporter, GFP fluorescence, 18 h; cells stimulated with TGF-beta, 500 pg/mL; shares compounds with TGFb SMAD3 inh; Potency, µM (highest dose often 46.1 µM), usual class: inhibitors; actives 63% (n = 1,600); AID 720534, 2013; note: nearly all actives have a fitted effect of over 65% in size
# HepG2 tox-2 – qHTS for Inhibitors of TGF-b: Cytotox Counterscreen for Cherry Picks | shares compounds with TGFb SMAD3 inh | HepG2 CAGA-GFP viability, ATP luminescence, 18 h; cells stimulated with TGF-beta, 500 pg/mL | Potency, µM (titrated, usually from 46.1 µM), usual class: inhibitors | actives 27% (n = 1,600) | AID 720535, 2013; note: nearly all actives have a fitted effect of over 70% in size
# CCL64 TGFb inh – qHTS for Inhibitors of TGF-b: CCL64 Cells Orthogonal Assay for Cherry Picks | CCL64 CAGA-GFP reporter, TGF-b stimulated, GFP fluorescence, 18 h | actives 41% (n = 1,600) | shares compounds with TGFb SMAD3 inh | Potency, µM (highest dose often 46.1 µM), usual class: inhibitors; note: nearly all actives have a fitted effect of over 65% in size
# COP TGFb inh – qHTS for Inhibitors of TGF-b: Hit Validation in HepG2 Cells using COP promoter. Potency, µM (titrated, usually from 46.1 µM), most hits filed as inhibitors. HepG2 COP-GFP TGF-b reporter, GFP fluorescence, 18 h; cells stimulated by added recombinant TGF-beta. shares compounds with TGFb SMAD3 inh. actives 3% (n = 1,600); note: nearly all actives have a fitted effect of over 70% in size
# Numbers stand for hits; n = inactive; u = inconclusive; x = not tested or not shown; [ ] = dose if it differs, or a comment. Unless noted, calls come from the whole dose curve; as a rule, active = well fitted curve in the direction sought with a large enough effect; inconclusive = small, poorly fitted or top-dose-only effect, or another doubt; inactive = no such curve, though single readings can be large; an effect the other way counts as inactive or inconclusive.
SMILES,TDP1 cell noCPT,HepG2 tox-1,TDP1 inh,IL-1B inflam inh,TGFb SMAD3 inh,DT40 TDP1 CPT,TGFb CAGA inh,HepG2 tox-2,CCL64 TGFb inh,COP TGFb inh
O=C(c1ccc(Cl)c(Cl)c1)N1CCC(=O)N([C@H](COCc2cccc(C(F)(F)F)c2)Cc2ccccc2)CC1,u,x,x,n,x,u,x,x,x,x
COc1cc(OC)nc(Oc2ccc(N)c(C)c2)n1,n,n,x,n,n,n,x,x,x,x
COc1ccc(S(=O)(=O)N(C)C[C@@H]2OCc3cnnn3CCCC(=O)N([C@H](C)CO)C[C@@H]2C)cc1,n,n,x,n,n,n,x,x,x,x
O=C(NCc1ccccc1Cl)c1ccncc1,n,n,x,n,n,n,x,x,x,x
COc1ccc(Nc2nnc(-c3ccc(C)cc3)c3ccccc23)cc1C(=O)N1CCCCC1,u,n,n,-74.3,15.8µM,u,n,u,u,n
COc1ccc(S(=O)(=O)NCC(=O)N(CC(=O)NCc2ccco2)Cc2ccc(F)cc2)cc1,n,n,n[0.0935 µM],n,n,n,x,x,x,x
COc1ccc(NC(=O)Nc2ccc(O)c3ccccc23)cc1,13µM,n,x,n,6.31µM,5.8µM,u,n,16.4µM,n
CC(=O)N1c2ccccc2C(=O)C1N1CCN(c2cccc(C)c2C)CC1 (centres undefined),n,n,n,x,u,n,x,x,x,x
COc1ccc(-c2cc(C(=O)N(C)CC(=O)Nc3cccc(F)c3)c3ccccc3n2)cc1,u,n,n,-56.5,u,16.4µM,18.4µM,u,u,n
OC[C@H]1O[C@H](OC[C@H]2O[C@H](OC[C@H]3O[C@H](O[C@]4(CO)O[C@H](CO)[C@@H](O)[C@@H]4O)[C@H](O)[C@@H](O)[C@@H]3O)[C@H](O)[C@@H](O)[C@H]2O)[C@H](O)[C@@H](O)[C@H]1O,n,n,x,n,n,n,x,x,x,x
C[C@H](CO)N1C[C@H](C)[C@H](CN(C)S(=O)(=O)c2cccs2)Oc2ccc(NC(=O)Nc3ccc4c(c3)OCO4)cc2CC1=O,16.4µM,n,n,u,u,u,u,n,n,n
CCOc1ccc(-n2c(SCc3nc(-c4ccc(C)cc4)no3)nnc2-c2ccncc2)cc1,u,n,n,n,u,u,x,x,x,x
CCCOC(=O)NCCCN(C)C,x,x,n,x,x,x,x,x,x,x
COc1ccccc1/C=N/OCc1cc(C(C)=O)ccc1OC,n,n,x,n,n,n,x,x,x,x
COCCn1c(C)cc(C(=O)CSc2ccc3ccccc3n2)c1C,u,n,n,n,n,u,x,x,x,x
CC(=O)N1CCN(c2ccc(NC(=O)c3ccc([N+](=O)[O-])o3)cc2Cl)CC1,0.92µM,n,n,-101.9,6.31µM,0.411µM,4.61µM,18.4µM,11.6µM,n
O=C(CN1CCN(C(=O)C2CCN(C(=O)/C=C/c3ccccc3)CC2)CC1)Nc1ccc(F)cc1,u,n,x,-83.4,n,u,n,n,n,n
CCc1nc(Nc2ccncc2)c2oc3ccccc3c2n1,2.31µM,n,n,-59.5,u,5.8µM,11.6µM,u,u,n
CCN1CCN(c2ccc(S(=O)(=O)N3CCCCC3)cc2NC(=O)c2ccc([N+](=O)[O-])o2)CC1,7.31µM,n,x,n,7.94µM,8.2µM,10.3µM,20.6µM,16.4µM,u
Oc1c(C(c2ccccc2Cl)N2CCCC2)ccc2cccnc12 (centres undefined),16.4µM,n,n,n,0.447µM,14.6µM,u,u,u,n
Cc1ccc(S(=O)(=O)Nc2cccc3cccnc23)cc1,20.6µM,n,n,-97.5,3.98µM,u,16.4µM,n,8.2µM,n
O=C(Nc1ccc(-c2csc(Nc3ccc(Cl)cc3)n2)cc1)c1ccccc1,u,n,n,n,n,u,x,x,x,x
Cc1ccc(-c2nc3ccc(Br)cn3c2Cc2cccc(F)c2)cc1,u,n,x,n,11.2µM,16.4µM,u,n,u,n
Cc1cc(NC(=O)CS(=O)(=O)c2cn(Cc3cccc(Cl)c3)c3ccccc23)no1,20.6µM,n,x,n,17.8µM,25.9µM,11.6µM,n,n,n
COc1cc2oc(=O)cc(-c3ccc(-c4ccc(O)cc4)cc3)c2c(OC)c1OC,18.4µM,n,n,n,11.2µM,u,18.4µM,u,u,n
SMILES,TDP1 cell noCPT,HepG2 tox-1,TDP1 inh,IL-1B inflam inh,TGFb SMAD3 inh,DT40 TDP1 CPT,TGFb CAGA inh,HepG2 tox-2,CCL64 TGFb inh,COP TGFb inh
Cc1c(C(=O)Oc2cccc3cccnc23)cccc1[N+](=O)[O-],u,n,n,-65.8,u,u,n,n,u,n
COc1cc2ccccc2cc1C(=O)Nc1ccc(Cc2ccncc2)cc1,25.9µM,n,n,-71.5,u,18.4µM,8.2µM,u,11.6µM,n
C=CCn1c(O)c(N=NC(=S)Nc2ccc(OC)cc2)c2ccccc21,4.61µM,n,n,n,u,3.66µM,u,u,u,n
COC(=O)c1sc(NC(=O)c2ccc([N+](=O)[O-])o2)c(C#N)c1C,6.51µM,n,n,u,4.47µM,9.2µM,7.31µM,10.3µM,14.6µM,n
Cc1cc(C)c2c(c1)cc(C)c1nnc(SCC(=O)Nc3ccc(S(=O)(=O)N4CCCCC4)cc3)n12,20.6µM,n,n,n,u,u,18.4µM,n,n,n
COc1cc(NC(=O)C2Cc3ccccc3CN2S(C)(=O)=O)cc(OC)c1 (centres undefined),u,n,x,n,11.2µM,n,n,n,n,n
Cc1ccccc1OCC(O)Cn1c(=N)n(Cc2ccccc2)c2ccccc21 (centres undefined),5.17µM,7.94µM,x,-106.4,7.08µM,4.11µM,u,u,u,n
Cc1ccc(S(=O)(=O)Nc2ccc3c(c2)C(=O)N([C@H](C)CO)C[C@H](C)[C@@H](CN(C)Cc2ccc(-c4ccccc4)cc2)O3)cc1,u,n,n,u,10µM,u,9.2µM,u,20.6µM,n
